Results as given in PubChem BioAssay (Tox21).
Results filed as inconclusive are left out. Entries that show only a call come without a potency. Unmarked numbers belong to inactive results. Activity calls are given as the source filed them. Calls come from the whole dose curve; as a rule, active = well fitted activation curve with a large enough effect in the signal ratio in the repeat runs (not every such curve was filed as active); inconclusive = weak or mixed curves, or effect the other way; inactive = no such curve, though single readings can be large or run the other way; the % refers to the signal ratio.

Assay: qHTS assay for small molecule agonists of the antioxidant response element (ARE) signaling pathway (AID 743202)
Details: HepG2 ARE-bla reporter, beta-lactamase FRET, 16 h; series mostly up to 73.3 µM
Text: U.S. Tox21 Program National Center for Advancing Translational Sciences [NCATS] NIH Chemical Genomics Center [NCGC] U.S. Environmental Protection Agency [EPA] National Institutes of Environmental Health Sciences [NIEHS] National Toxicology Program [NTP] U.S. Food and Drug Administration [FDA] Tox21 Assay Overview: Oxidative stress has been implicated in the pathogenesis of a variety of diseases ranging from cancer to neurodegeneration. The antioxidant response element (ARE) signaling pathway plays an important role in the amelioration of oxidative stress. The CellSensor ARE-bla HepG2 cell line (Invitrogen) can be used for analyzing the Nrf2/antioxidant response signaling pathway. Nrf2 (NF-E2-related factor 2) and Nrf1 are transcription factors that bind to AREs and activate these genes. The CellSensor ARE-bla Hep G2 cell line contains a beta-lactamase reporter gene under control of the Antioxidant Response Element (ARE) stably integrated into HepG2 cells. The activation of the report gene under culture conditions can be detected by fluorescence intensity. This cell line has been used to screen the Tox21 10K compound library to identify agonists that induce oxidative stress.
Tox21 Assay Protocol Summary: The ARE-bla cells were dispensed at 2,000 cells/5 ul/well in 1536-well black wall/clear bottom plates using a Multidrop dispenser. After the assay plates were incubated at a 37 C/5% CO2 incubator for 5 hours, 23 nL of compounds dissolved in DMSO, positive controls or DMSO only was transferred to the assay plate by a pin tool. The plates were incubated at 37 C for 16 hours. After 1 uL of LiveBLAzer B/G FRET substrate was added using a Flying Reagent Dispenser, the plates were incubated at room temperature for 2 hours, and fluorescence intensity was measured by an Envision plate reader.
With `C[C@@H]1CCN(C(=O)[C@H](CCCN=C(N)N)NS(=O)(=O)c2cccc3c2NC[C@H](C)C3)[C@@H](C(=O)O)C1` the Potency was “inactive”. For `CO[C@]12C[C@@H](COC(=O)c3cncc(Br)c3)CN(C)[C@@H]1Cc1cn(C)c3cccc2c13`, the Potency was “inactive”. With `C=CCS(=O)(=O)O` the Potency was “inactive”. For `Cc1[nH]c(=O)c(C#N)cc1-c1ccc2nccn2c1`, the Potency was “inactive”. In the case of `CCS(=O)(=O)c1ccc(OC)c(C(=O)OC)c1`, the Potency is reported as “inactive”. For `CCCCOCCOCCOCc1cc2c(cc1CCC)OCO2`, the Potency was “inactive”. For `CCC(=O)OC(C)c1ccccc1` (stereo not given), the Potency was “inactive”. For `OCCOc1ccc(OCCO)cc1`, the Potency was “inactive”. In the case of `CS(=O)(=O)O`, the Potency is reported as “inactive”. In the case of `COc1ccccc1OCC(O)CN1CCN(CC(=O)Nc2c(C)cccc2C)CC1` (stereo not given), the Potency is reported as “inactive”. For `Brc1c(NC2=NCCN2)ccc2nccnc12`, the Potency was “inactive”. In the case of `C[N+](C)(C)CC(O)CC(=O)[O-]` (stereo not given), the Potency is reported as “inactive”. For `O=C1CCCC(=O)C1`, the Potency was “inactive”. In the case of `CC(C[N+](C)(C)C)OC(N)=O` (stereo not given), the Potency is reported as “inactive”. With `CCOC(=O)CC(C)=O` the Potency was “inactive”. With `CN(C)CCCNCCCN(C)C` the Potency was “inactive”. For `O=C(O)CCCl`, the Potency was “inactive”. For `O=C(O)c1ccccc1OP(=O)(O)O`, the Potency was “inactive”. With `C=C1CC[C@H]2C[C@@H]1C2(C)C` the Potency was “inactive”. In the case of `CCN1CCC[C@H]1CNC(=O)c1c(O)c(Cl)cc(Cl)c1OC`, the Potency is reported as “inactive”. With `COc1ccc2c(c1)c(CC(=O)OCC(=O)O)c(C)n2C(=O)c1ccc(Cl)cc1` the Potency was “inactive”. Molecule `NCCCNCCSP(=O)(O)O` has an activation of -5.66% [at 8.36 µM]. With `Cc1ccc(=O)n(-c2ccccc2)c1` the Potency was “inactive”. For `NS(=O)(=O)c1ccccc1Cl`, the Potency was “inactive”. For `Cn1c(N)c(N=O)c(=O)n(C)c1=O`, the Potency was “inactive”. In the case of `O=C[C@H](O)[C@@H](O)[C@H](O)[C@H](O)CO`, the Potency is reported as “inactive”. For `CC(C)=CCCC(C)CC(=O)O` (stereo not given), the Potency was “inactive”. For `CC(=O)c1ccccc1O`, the Potency was “inactive”. In the case of `NS(=O)(=O)c1ccc(C(=O)O)cc1`, the Potency is reported as “inactive”. For `O=S(O)CO`, the Potency was “inactive”. For `COc1ccc2c(c1)CCCC2=O`, the Potency was “inactive”. For `N=c1nc(N2CCCCC2)cc(N)n1O`, the Potency was “inactive”. With `NS(=O)(=O)c1cc(C(=O)NN2C[C@H]3[C@H]4CCC(C4)[C@H]3C2)ccc1Cl` the Potency was “inactive”. With `CCCN(CCC)CCc1cccc2c1CC(=O)N2` the Potency was “inactive”. With `COC(=O)c1ccc(C)cc1C1=NC(C)(C(C)C)C(=O)N1` (stereo not given) the Potency was “inactive”. With `NC(=O)COCCN1CCN(C(c2ccccc2)c2ccc(Cl)cc2)CC1` (stereo not given) the Potency was “inactive”. For `CCN1CCC[C@H]1CNC(=O)c1cc(S(N)(=O)=O)ccc1OC`, the Potency was “inactive”. Molecule `C[C@](N)(Cc1ccc(O)cc1)C(=O)O` has an activation of 6.12% [at 8.36 µM]. In the case of `CC(=O)CC(C)(C)C1CCCCC1`, the Potency is reported as “inactive”. For `CC(C(=O)O)c1ccc(CC2CCCC2=O)cc1` (stereo not given), the Potency was “inactive”.
